Eleven molecules from ChEMBL document CHEMBL2218924, “A broad activity screen in support of a chemogenomic map for kinase signalling research and drug discovery” (Biochem J, 2013) can be followed below.

The term residual activity denotes the signal under treatment as a percentage of the control signal.

Experiment [1] addresses T1, Muscle, skeletal receptor tyrosine-protein kinase (Homo sapiens) (UniProt O15146).
T1 sequence (whole entry): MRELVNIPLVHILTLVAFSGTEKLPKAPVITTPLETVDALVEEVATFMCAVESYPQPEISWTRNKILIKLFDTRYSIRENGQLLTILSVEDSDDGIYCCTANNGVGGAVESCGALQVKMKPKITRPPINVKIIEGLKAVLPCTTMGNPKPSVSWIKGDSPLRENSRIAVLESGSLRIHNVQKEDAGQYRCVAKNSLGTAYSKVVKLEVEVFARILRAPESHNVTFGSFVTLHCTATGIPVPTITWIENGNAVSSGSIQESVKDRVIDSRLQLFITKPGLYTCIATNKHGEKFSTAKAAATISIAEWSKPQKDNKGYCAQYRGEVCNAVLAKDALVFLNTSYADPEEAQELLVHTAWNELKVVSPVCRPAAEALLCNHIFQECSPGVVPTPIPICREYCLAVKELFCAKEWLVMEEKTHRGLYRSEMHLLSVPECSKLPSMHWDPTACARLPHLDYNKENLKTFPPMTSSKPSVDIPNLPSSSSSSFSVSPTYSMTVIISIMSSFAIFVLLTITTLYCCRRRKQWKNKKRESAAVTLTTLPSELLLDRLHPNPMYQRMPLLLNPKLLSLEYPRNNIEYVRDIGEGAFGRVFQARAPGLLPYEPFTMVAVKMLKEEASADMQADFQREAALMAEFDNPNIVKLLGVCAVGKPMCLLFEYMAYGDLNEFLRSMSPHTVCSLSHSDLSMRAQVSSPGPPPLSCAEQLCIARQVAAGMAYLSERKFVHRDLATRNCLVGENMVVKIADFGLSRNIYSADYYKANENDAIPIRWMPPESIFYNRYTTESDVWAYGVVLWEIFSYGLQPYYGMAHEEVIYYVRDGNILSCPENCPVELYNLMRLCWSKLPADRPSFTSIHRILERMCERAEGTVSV
To be noted: at 1 µM.

Experiment [2] addresses T1, Muscle, skeletal receptor tyrosine-protein kinase (Homo sapiens). To be noted: at 10 µM.
Experiment [3] deals with T2, Serine/threonine-protein kinase Nek11 (Homo sapiens) (UniProt Q8NG66).
T2 sequence (whole entry): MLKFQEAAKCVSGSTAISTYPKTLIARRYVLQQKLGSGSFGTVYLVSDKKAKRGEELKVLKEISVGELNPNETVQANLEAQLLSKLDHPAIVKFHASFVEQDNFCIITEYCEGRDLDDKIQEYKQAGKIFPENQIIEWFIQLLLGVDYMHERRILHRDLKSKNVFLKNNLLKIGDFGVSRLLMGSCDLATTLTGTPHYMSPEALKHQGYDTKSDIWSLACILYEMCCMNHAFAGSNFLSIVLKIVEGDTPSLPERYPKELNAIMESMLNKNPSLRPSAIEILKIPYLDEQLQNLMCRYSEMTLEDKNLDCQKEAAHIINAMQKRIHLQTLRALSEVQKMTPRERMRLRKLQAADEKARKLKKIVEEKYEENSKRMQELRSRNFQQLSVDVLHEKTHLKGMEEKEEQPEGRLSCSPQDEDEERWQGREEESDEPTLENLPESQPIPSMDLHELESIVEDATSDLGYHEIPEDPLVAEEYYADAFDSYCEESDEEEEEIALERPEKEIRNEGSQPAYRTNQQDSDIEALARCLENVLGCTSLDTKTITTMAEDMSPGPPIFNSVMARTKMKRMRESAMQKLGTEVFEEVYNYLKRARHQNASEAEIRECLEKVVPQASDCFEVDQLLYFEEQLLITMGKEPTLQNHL
To be noted: at 1 µM.

For experiment [4], the target named is T2, Serine/threonine-protein kinase Nek11 (Homo sapiens). To be noted: at 10 µM.
Experiment [5] concerns the target T3, Serine/threonine-protein kinase Nek2 (Homo sapiens) (UniProt P51955).
T3 sequence (whole entry): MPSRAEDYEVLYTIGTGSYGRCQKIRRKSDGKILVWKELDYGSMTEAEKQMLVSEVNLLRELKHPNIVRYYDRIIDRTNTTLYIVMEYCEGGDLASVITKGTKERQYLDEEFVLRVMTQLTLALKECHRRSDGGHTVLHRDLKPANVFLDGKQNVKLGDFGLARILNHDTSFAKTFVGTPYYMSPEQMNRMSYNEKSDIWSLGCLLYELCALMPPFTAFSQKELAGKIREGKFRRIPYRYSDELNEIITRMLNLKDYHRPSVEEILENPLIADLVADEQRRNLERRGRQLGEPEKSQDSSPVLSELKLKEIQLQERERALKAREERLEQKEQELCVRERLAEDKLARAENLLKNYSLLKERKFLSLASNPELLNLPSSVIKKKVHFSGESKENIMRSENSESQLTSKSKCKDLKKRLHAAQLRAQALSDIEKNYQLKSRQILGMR
To be noted: at 1 µM.

The target in experiment [6] is T3, Serine/threonine-protein kinase Nek2 (Homo sapiens). As to conditions: at 10 µM.
Experiment [7] addresses Serine/threonine-protein kinase tousled-like 2 (Homo sapiens) (UniProt Q86UE8). As to conditions: at 1 µM.
Experiment [8] shares this target. As to conditions: at 10 µM.
The target in experiment [9] is T4, Serine/threonine-protein kinase Nek3 (Homo sapiens) (UniProt P51956).
T4 sequence (whole entry): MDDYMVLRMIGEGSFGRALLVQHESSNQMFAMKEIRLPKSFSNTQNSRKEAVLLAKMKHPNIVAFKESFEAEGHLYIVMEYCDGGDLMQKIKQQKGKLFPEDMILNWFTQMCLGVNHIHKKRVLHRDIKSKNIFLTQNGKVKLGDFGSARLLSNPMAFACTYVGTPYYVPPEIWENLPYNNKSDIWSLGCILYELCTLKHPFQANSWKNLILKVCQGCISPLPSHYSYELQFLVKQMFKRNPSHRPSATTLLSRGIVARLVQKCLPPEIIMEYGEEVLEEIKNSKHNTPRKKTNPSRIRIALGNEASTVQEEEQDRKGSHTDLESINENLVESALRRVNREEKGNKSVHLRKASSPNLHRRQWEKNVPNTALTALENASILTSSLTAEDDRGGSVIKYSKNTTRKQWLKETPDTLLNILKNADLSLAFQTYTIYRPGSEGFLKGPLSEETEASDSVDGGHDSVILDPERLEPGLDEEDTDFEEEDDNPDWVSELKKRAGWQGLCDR
To be noted: at 1 µM.

Experiment [10] deals with T4, Serine/threonine-protein kinase Nek3 (Homo sapiens). To be noted: at 10 µM.

Sequence of Serine/threonine-protein kinase tousled-like 2 (Homo sapiens) (Q86UE8 whole entry, looked up): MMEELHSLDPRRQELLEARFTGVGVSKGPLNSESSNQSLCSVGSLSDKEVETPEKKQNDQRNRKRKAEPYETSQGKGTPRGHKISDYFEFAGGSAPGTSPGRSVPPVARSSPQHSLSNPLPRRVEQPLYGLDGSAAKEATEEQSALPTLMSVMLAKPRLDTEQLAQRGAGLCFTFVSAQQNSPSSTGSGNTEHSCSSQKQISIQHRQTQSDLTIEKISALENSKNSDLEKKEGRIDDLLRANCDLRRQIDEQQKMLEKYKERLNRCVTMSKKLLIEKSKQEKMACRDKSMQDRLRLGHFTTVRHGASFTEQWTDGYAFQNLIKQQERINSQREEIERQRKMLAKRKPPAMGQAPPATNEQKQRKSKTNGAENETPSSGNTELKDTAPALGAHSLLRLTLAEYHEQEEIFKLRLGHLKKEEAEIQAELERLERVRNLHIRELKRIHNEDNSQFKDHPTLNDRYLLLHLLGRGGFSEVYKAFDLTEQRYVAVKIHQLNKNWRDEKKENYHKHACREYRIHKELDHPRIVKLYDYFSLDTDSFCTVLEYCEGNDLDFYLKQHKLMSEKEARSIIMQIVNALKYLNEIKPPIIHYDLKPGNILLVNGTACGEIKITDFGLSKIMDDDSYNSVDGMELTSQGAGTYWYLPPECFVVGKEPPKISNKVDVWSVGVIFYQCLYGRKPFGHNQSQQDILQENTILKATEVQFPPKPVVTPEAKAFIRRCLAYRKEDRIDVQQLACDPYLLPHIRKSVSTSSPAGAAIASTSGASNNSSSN

As for `COc1ccc(Cl)cc1NC(=O)Nc1cc(C)nc2ccccc12`, the residual activity amounted to 97% in [1]; 71% in [2]; 79% in experiment [3]; 93% in [4]; 78% in experiment [5]; 86% in experiment [6]. In addition, the residual activity in [7] worked out at 97%; in experiment [8], 95%.

As for `O=C(O)/C=C/c1cc(Br)c(Br)c(Br)c1Br`, the residual activity in experiment [1] came to 106%; in [2], 98%; in [3], 85%; in experiment [4] it was 54%; in experiment [9], 81%; in experiment [10], 108%. For the same molecule, the residual activity in experiment [7] came to 101%; in experiment [8], 93%.

Regarding `O=S(=O)(NCCNC/C=C/c1ccc(Br)cc1)c1cccc2cnccc12`, the residual activity in experiment [1] turned out to be 81%; in experiment [2], 76%; in [3], 69%; in [4], 69%.

As for `CCCC(=O)Oc1ccc2[nH]c(C(=O)c3cc4ccccc4[nH]3)cc2c1`, the residual activity in experiment [1] amounted to 95%; in experiment [2], 76%; in [3], 75%; in experiment [4], 89%; in [5], 71%; in experiment [6], 103%. The residual activity in experiment [9] is 98%; in [10], 79%; in experiment [7] it was 100%; in experiment [8], 90%.

`NC(=O)Nc1sc(-c2ccc(F)cc2)cc1C(N)=O`: the residual activity amounted to 62% in [1]; 15% in experiment [2]; 25% in [3]; 5% in experiment [4]; 87% in experiment [5]; 58% in experiment [6]. The residual activity in [9] was found to be 69%; in experiment [10] it was 48%; in experiment [7], 72%; in experiment [8], 27%.

As to `CCCCc1c(-c2ccc(OC)cc2)[nH]c2nccnc12`, the residual activity was found to be 88% in experiment [1]; 87% in [2]; 80% in [3]; 81% in experiment [4]; 83% in experiment [6]; 87% in experiment [9]. The residual activity in experiment [7] was 87%; in experiment [8], 86%.

Turning to `CC(C)(C)n1nc(Cc2cccc3ccccc23)c2c(N)ncnc21`, the residual activity in experiment [1] was found to be 121%; in experiment [2], 76%; in experiment [3] it was 91%; in experiment [4], 82%; in experiment [5], 78%; in experiment [6] it was 97%. Besides, the residual activity was 108% in experiment [9], 105% in [10], 104% in [7] and 97% in experiment [8].

In the case of `O=C(CCCc1ccc(-c2ccccc2F)cc1)Nc1ccc(O)cc1`, the residual activity in [1] was 96%; in experiment [2] it was 84%; in experiment [3], 67%; in experiment [4] it was 60%; in experiment [6], 106%; in [9], 89%. Also, the residual activity in experiment [10] is 103%; in experiment [7], 103%; in experiment [8], 95%.

Take `CN(C)S(=O)(=O)c1ccc2c(c1)/C(=C/c1cc3c([nH]1)CCCC3)C(=O)N2`: the residual activity in experiment [1] was found to be 53%; in [2], 47%; in experiment [3], 47%; in experiment [4] it was 63%; in [5], 97%; in experiment [6] it was 100%. Moreover, the residual activity in experiment [9] is 88%; in experiment [10] it was 94%; in experiment [7], 98%; in experiment [8], 95%.

Turning to `O=c1cc(N2CCOCC2)oc2c1ccc1ccccc12`, the residual activity in [1] came out at 100%; in experiment [2], 87%; in experiment [3], 98%; in experiment [4], 75%; in experiment [5], 79%; in experiment [6], 84%. Besides, the residual activity in [10] turned out to be 79%; in [7] it was 101%; in [8], 92%.

For `O=C1Nc2ccc(Cl)cc2/C1=C/c1cc(Cl)c(O)c(Cl)c1`, the residual activity in experiment [1] is 81%; in experiment [2] it was 23%; in [3] it was 52%; in experiment [4], 65%; in experiment [5], 88%; in experiment [6], 89%. Moreover, the residual activity in [9] came to 115%; in [10], 84%; in experiment [8], 87%.
